High-throughput results as filed in PubChem.
hcDAF12 agonist = activates DAF-12 receptor from parasite H. contortus; HEK293 hcDAF-12 lit1-tk-luc reporter, luminescence; 0% DMSO, 100% Δ7-dafachronic acid; activation, % at 6.8 µM; actives 1.4% (n = 370,000);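 active = activation above the mean of all tested compounds plus 3 SD, cut at about 5.5% in these data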;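 also: 100% = response to 3 µM Δ7-dafachronic acid high control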
DAX1 inh-1 = inhibitors of human orphan nuclear receptor DAX1 (NR0B1); P51843; HEK293 Gal4-DAX1 luciferase reporter, luminescence; inhibition, % at 6.75 µM; actives 0.99% (n = 340,000); AID 504766;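 active = inhibition above the mean over all tested compounds plus 3 SD, cut at about 4.2% in these data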;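 also: 0% = DAX1-transfected cells with DMSO and 100% = empty-vector control cells with DMSO; inhibition shows as a rise in luminescence from relieved DAX1 repression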
Target sequence (P51843 207-470 limits assumed): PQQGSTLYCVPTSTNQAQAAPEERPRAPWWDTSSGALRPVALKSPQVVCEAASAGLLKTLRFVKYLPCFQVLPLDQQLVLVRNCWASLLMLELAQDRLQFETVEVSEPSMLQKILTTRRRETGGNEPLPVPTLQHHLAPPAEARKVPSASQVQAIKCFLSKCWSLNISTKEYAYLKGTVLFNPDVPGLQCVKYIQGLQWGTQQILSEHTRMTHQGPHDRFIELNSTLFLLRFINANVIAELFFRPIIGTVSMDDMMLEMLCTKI
hgDAF12 agonist = activates the H. glycines DAF-12 receptor ligand-binding domain | activation, % at 6.8 µM | HEK293 GAL4-hgDAF12 UAS-luciferase reporter, agonist luminescence; normalized to butyrate control | AID 687014 | actives 1.8% (n = 370,000);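 active = activation above a cutoff set at the mean of all screened compounds plus 3 SD, cut at about 10% in these data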;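 also: 0% = DMSO wells and 100% = sodium butyrate wells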
PolyA inhibitor = yeast polyadenylation inhibition. S. cerevisiae SKY197-pL101 polyadenylation reporter, beta-gal luminescence; efflux-impaired pdr1/pdr3 knockout yeast; score 100 = 6 SD above DMSO. activity score, % at 12 µM. actives 0.02% (n = 300,000). AID 1875;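 active = lowest replicate activity score at least 50, where 100 means six control SD above control mean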;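 also: yeast exposed to compound for 9 h at 30 °C; higher score means more reporter readthrough which indicates perturbed polyadenylation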
DAX1 inh-2 = blocks DAX1 repression of SF-1 activated StAR promoter; HEK293T StAR-luciferase reporter, SF-1/DAX-1 repression relief; inhibition, % at 6.8 µM; actives 1.1% (n = 370,000); AID 652010;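 active = inhibition above the mean over all tested compounds plus 3 SD, cut at about 3.6% in these data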;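 also: 0% = DAX-1 cells with DMSO and 100% = cells lacking DAX-1 with DMSO; higher inhibition means more luminescence from relief of DAX-1 repression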
ssDAF12 agonist = activators of S. stercoralis DAF-12 nuclear receptor | AID 652126 | actives 1% (n = 370,000) | HEK293 ssDAF-12/GRIP1 lit1-tk-luc reporter, luminescence; % of 3 µM dafachronic acid response | activation, % at 6.8 µM;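 active = activation above the mean over all tested compounds plus 3 SD, cut at about 0.9% in these data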;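 also: 0% = DMSO-only wells and 100% = 3 µM delta7-dafachronic acid wells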
LXRb hcDAF ctr = LXR-beta agonism as hcDAF-12 counter-screen; shares compounds with hcDAF12 agonist; HEK293 Gal4-LXR tk-luc reporter, luminescence, 24 h; normalized: DMSO 0%, positive control 100%; activation, % at 6.8 µM; 3,400 tested, under 10 active;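 active = mean percent activation of the reporter above a cutoff set as the average over tested compounds plus their standard deviation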
Target sequence (P55055 whole entry, looked up, the tested form may be a part): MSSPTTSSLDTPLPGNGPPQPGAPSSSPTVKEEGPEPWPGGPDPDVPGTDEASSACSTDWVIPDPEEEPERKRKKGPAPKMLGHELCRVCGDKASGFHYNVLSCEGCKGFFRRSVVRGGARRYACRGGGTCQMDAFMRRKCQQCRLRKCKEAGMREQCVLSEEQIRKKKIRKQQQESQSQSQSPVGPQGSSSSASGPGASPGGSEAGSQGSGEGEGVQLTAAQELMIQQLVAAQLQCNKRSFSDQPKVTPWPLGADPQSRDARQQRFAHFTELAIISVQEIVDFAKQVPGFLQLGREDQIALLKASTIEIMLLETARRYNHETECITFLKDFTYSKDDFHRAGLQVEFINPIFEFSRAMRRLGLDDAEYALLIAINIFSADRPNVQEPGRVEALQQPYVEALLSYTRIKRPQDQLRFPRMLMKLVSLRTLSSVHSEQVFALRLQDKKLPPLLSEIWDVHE
hcDAF12 conf = hcDAF-12 agonism, confirmation assay. shares compounds with hcDAF12 agonist. HEK293 hcDAF-12 lit1-tk-luc reporter, luminescence; % of Δ7-dafachronic acid response. activation, % at 6.8 µM. actives 61% (n = 3,400). AID 743032;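 active = mean activation across triplicate tests above the threshold derived from the earlier primary screen, cut at about 5.5% in these data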;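 also: 0% = DMSO only wells and 100% = 3 µM Δ7-dafachronic acid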
Starred values were filed as active, the others as inactive. Sampled rows, rich in hits. Any-hit rate of the full collection: about 4.1%.

Results for N#Cc1c(NC(=O)c2ccc([N+](=O)[O-])o2)sc2c1CCC2 ?
hcDAF12 agonist: 8.1*; DAX1 inh-1: -2; hgDAF12 agonist: 7; PolyA inhibitor: -16; DAX1 inh-2: 0; ssDAF12 agonist: 1.0*; LXRb hcDAF ctr: 1; hcDAF12 conf: 5

Results for CCOc1ccccc1CN1CCN(Cc2cc3ccccc3[nH]2)CC1CCO (centres undefined) ?
hcDAF12 agonist: 7.0*; DAX1 inh-1: 0; hgDAF12 agonist: 0; PolyA inhibitor: 25; DAX1 inh-2: 0; ssDAF12 agonist: 0; LXRb hcDAF ctr: 0; hcDAF12 conf: 3

Results for Cc1cc(C)n(C(C)CC(=O)Nc2ccc3c(c2)OCO3)n1 (centres undefined) ?
hcDAF12 agonist: -1; DAX1 inh-1: 0; hgDAF12 agonist: 3; PolyA inhibitor: -12; DAX1 inh-2: 0; ssDAF12 agonist: 0

Results for COc1ccc(OCc2cc(C(=O)N(C)Cc3nnc(C)o3)no2)c(Cl)c1 ?
hcDAF12 agonist: 6.6*; DAX1 inh-1: 1; hgDAF12 agonist: 10; PolyA inhibitor: 8; DAX1 inh-2: 1; ssDAF12 agonist: 0; LXRb hcDAF ctr: 1; hcDAF12 conf: 3

Results for COC(=O)[C@]12C[C@H](CC(=O)NCc3ccc(C)o3)C(=O)N(CCc3ccc(OC)c(OC)c3)C1=C[C@H](C1CCCC1)O[C@@H]2C ?
hcDAF12 agonist: 1; hgDAF12 agonist: 2; DAX1 inh-2: 0; ssDAF12 agonist: -1

How did Cc1cc(OCC(=O)N2CCc3ccccc3C2)c(C)cc1Br do in these assays?
hcDAF12 agonist: -2; DAX1 inh-1: 0; hgDAF12 agonist: 0; PolyA inhibitor: -19; DAX1 inh-2: 0; ssDAF12 agonist: -1

Results for CN(C(=O)COC(=O)/C=C/c1ccc(F)cc1)c1c(N)n(Cc2ccccc2)c(=O)[nH]c1=O ?
hcDAF12 agonist: -1; DAX1 inh-1: 0; hgDAF12 agonist: -2; PolyA inhibitor: 20; DAX1 inh-2: 1; ssDAF12 agonist: -1

How did COc1cc(Cl)ccc1OCc1cc(C(=O)N(C)Cc2nnc(C)o2)no1 do in these assays?
hcDAF12 agonist: 2; DAX1 inh-1: 0; hgDAF12 agonist: 3; PolyA inhibitor: 8; DAX1 inh-2: 2; ssDAF12 agonist: 0

Results for N/C(=N\OC(=O)c1ccc(Cl)cc1Cl)c1ccccc1 ?
hcDAF12 agonist: 7.3*; DAX1 inh-1: 2; hgDAF12 agonist: 10; PolyA inhibitor: -10; DAX1 inh-2: 2; ssDAF12 agonist: 0; LXRb hcDAF ctr: 2; hcDAF12 conf: 25*

How did C[C@H]1CCCCO[C@@H](CN(C)C(=O)NC2CCCCC2)[C@@H](C)CN([C@@H](C)CO)C(=O)c2cc(NC(=O)Cc3ccccc3)ccc2O1 do in these assays?
hcDAF12 agonist: -1; DAX1 inh-1: 0; hgDAF12 agonist: -2; DAX1 inh-2: -2; ssDAF12 agonist: -2

What do the screens show for `CCOC(=O)c1cnc(Nc2nc3ccccc3o2)nc1C`?
hcDAF12 agonist: 6.8*; DAX1 inh-1: -1; hgDAF12 agonist: 11*; PolyA inhibitor: -6; DAX1 inh-2: 4.2*; ssDAF12 agonist: 0; LXRb hcDAF ctr: 0; hcDAF12 conf: 1

What do the screens show for `CN(C)c1cc2c3ccccc3n(C)c2cc1N`?
hcDAF12 agonist: 7.6*; DAX1 inh-1: 2; hgDAF12 agonist: 4; DAX1 inh-2: 0; ssDAF12 agonist: 0; LXRb hcDAF ctr: 0; hcDAF12 conf: 4

Results for Oc1ccc(Cl)cc1-c1cc(-c2ccco2)[nH]n1 ?
hcDAF12 agonist: 7.6*; DAX1 inh-1: 1; hgDAF12 agonist: 9; PolyA inhibitor: 12; DAX1 inh-2: 1; ssDAF12 agonist: 0; LXRb hcDAF ctr: 0; hcDAF12 conf: 3

What do the screens show for `O=C1C=C(c2cc(C(F)(F)F)cc(C(F)(F)F)c2)C[C@@H](c2ccc(Cl)cc2)C1`?
hcDAF12 agonist: -2; DAX1 inh-1: 0; hgDAF12 agonist: 2; DAX1 inh-2: 1; ssDAF12 agonist: -1

What do the screens show for `CCOC(=O)c1cnn(-c2ncnc3sc4c(c23)CCC4)c1N`?
hcDAF12 agonist: 7.3*; DAX1 inh-1: 0; hgDAF12 agonist: 2; PolyA inhibitor: -9; DAX1 inh-2: 0; ssDAF12 agonist: 1; LXRb hcDAF ctr: 0; hcDAF12 conf: 4

Results for COc1ccc(Cl)cc1C1=NOC2(CCC2)C(=O)N1Cc1ccc(NC(C)=O)cc1 ?
hcDAF12 agonist: 9.4*; hgDAF12 agonist: 2; DAX1 inh-2: -2; ssDAF12 agonist: -1; LXRb hcDAF ctr: 0; hcDAF12 conf: 0

How did Nc1ncc(-c2ccc(F)cc2)nc1N1CCN(CCO)CC1 do in these assays?
hcDAF12 agonist: -1; hgDAF12 agonist: 0; DAX1 inh-2: 1; ssDAF12 agonist: -1

How did Oc1ccc(Br)cc1-c1cc(-c2ccco2)[nH]n1 do in these assays?
hcDAF12 agonist: 3; DAX1 inh-1: 0; hgDAF12 agonist: 6; PolyA inhibitor: 3; DAX1 inh-2: 1; ssDAF12 agonist: 0

What do the screens show for `Cc1cc(C)cc(N=Cc2[nH]c3ccc(Br)c(Cl)c3c2O)c1`?
hcDAF12 agonist: 35*; DAX1 inh-1: -1; hgDAF12 agonist: -3; PolyA inhibitor: -12; DAX1 inh-2: -1; ssDAF12 agonist: 0; LXRb hcDAF ctr: 0; hcDAF12 conf: -1

What do the screens show for `O=C(O)/C=C/C(=O)NNc1ncnc2ccccc12`?
hcDAF12 agonist: 1; DAX1 inh-1: 1; hgDAF12 agonist: 1; PolyA inhibitor: 14; DAX1 inh-2: 0; ssDAF12 agonist: 0

Results for CCOc1ccccc1CN1CCN(CC2CC2)CC1CCO (centres undefined) ?
hcDAF12 agonist: 0; DAX1 inh-1: -1; hgDAF12 agonist: 0; PolyA inhibitor: -1; DAX1 inh-2: 0; ssDAF12 agonist: -2

What do the screens show for `CC1(C)CC(=O)C(C=Nc2ccccc2)=C(O)C1`?
hcDAF12 agonist: 0; DAX1 inh-1: 1; hgDAF12 agonist: -1; PolyA inhibitor: 12; DAX1 inh-2: 0; ssDAF12 agonist: -1

Results for C[C@@H]1CN([C@H](C)CO)C(=O)c2cc(NS(=O)(=O)c3ccccc3)ccc2O[C@@H](C)CCCCO[C@@H]1CN(C)Cc1ccc(Cl)c(Cl)c1 ?
hcDAF12 agonist: 6.7*; hgDAF12 agonist: -2; DAX1 inh-2: 0; ssDAF12 agonist: -1; LXRb hcDAF ctr: 0; hcDAF12 conf: 1
